Bioassay records deposited in PubChem by The Scripps Research Institute Molecular Screening Center.
Sampled rows, rich in hits. Any-hit rate of the full collection: about 0.84%.
SRC1 TRFRET art – TR-FRET artefact, counter-screen to PPARgamma/SRC-1 agonist assay; TR-FRET detection artefact counter-screen, emission ratio; active compounds read high; TR-FRET ratio at 8 µM; 0.34% of 99,000 active; in the data active = TR-FRET ratio above about 2300
TR-FRET SRC-2 ct – TR-FRET artefact, counter-screen to PPARgamma/SRC-2 agonist assay | AID 1049 | 0.4% of 200,000 active | active compounds read high | TR-FRET ratio at 8 µM
PPARg SRC-2 ag – promotes SRC-2 coactivator recruitment by human PPARgamma; P37231; 0.34% of 200,000 active; AID 1032; PPARgamma LBD-SRC-2 recruitment, biochemical; activation, % at 8 µM; in the data active = activation above about 22%;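 also: 0% = vehicle and 100% = reference agonist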
PPARg SRC-3 ag – PPARgamma-driven SRC-3 recruitment agonism. biochemical PPARgamma/SRC-3 coactivator recruitment assay. AID 731. activation, % at 8 µM. 0.26% of 200,000 active; in the data active = activation above about 23%;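 also: 0% = DMSO and 100% = reference agonist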
PPARg SRC-1 ag – promotes SRC-1 coactivator recruitment by human PPARgamma; AID 631; 0.41% of 200,000 active; PPARgamma-SRC-1 coactivator recruitment biochemical assay; activation, % at 8 µM; P37231; in the data active = activation above about 19%;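 also: 0% = DMSO and 100% = reference agonist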
SRC3 TRFRET art – counter-screen for PPARgamma SRC-3 recruitment agonists: TR-FRET artefact; AID 1048; PPARgamma/SRC-3 format; active compounds read high; 0.39% of 99,000 active; TR-FRET ratio at 8 µM
PPARg SRC2 ag – human PPARgamma SRC-2 recruitment agonism, confirmation; shares compounds with PPARg SRC-3 ag; biochemical SRC-2 recruitment by PPARgamma; activation, % at 8 µM; 52% of 790 active; AID 1297; in the data active = activation above about 22%;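 also: 0% = vehicle alone and 100% = reference agonist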
PPARg SRC1 ag – human PPARgamma SRC-1 recruitment agonism, confirmation | shares compounds with PPARg SRC-3 ag | PPARgamma–SRC-1 coactivator recruitment biochemical assay | activation, % at 8 µM | 43% of 790 active | AID 1300; in the data active = activation above about 20%;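 also: 0% = vehicle wells and 100% = reference agonist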
PPARg SRC3 conf – confirmation of agonists of SRC-3 recruitment by human PPARgamma | AID 1301 | shares compounds with PPARg SRC-3 ag | biochemical PPARgamma-SRC-3 coactivator recruitment, agonist mode | 29% of 790 active | activation, % at 8 µM; in the data active = activation above about 24%;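 also: 0% = vehicle wells and 100% = reference agonist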
Target sequence (P37231 whole entry, looked up): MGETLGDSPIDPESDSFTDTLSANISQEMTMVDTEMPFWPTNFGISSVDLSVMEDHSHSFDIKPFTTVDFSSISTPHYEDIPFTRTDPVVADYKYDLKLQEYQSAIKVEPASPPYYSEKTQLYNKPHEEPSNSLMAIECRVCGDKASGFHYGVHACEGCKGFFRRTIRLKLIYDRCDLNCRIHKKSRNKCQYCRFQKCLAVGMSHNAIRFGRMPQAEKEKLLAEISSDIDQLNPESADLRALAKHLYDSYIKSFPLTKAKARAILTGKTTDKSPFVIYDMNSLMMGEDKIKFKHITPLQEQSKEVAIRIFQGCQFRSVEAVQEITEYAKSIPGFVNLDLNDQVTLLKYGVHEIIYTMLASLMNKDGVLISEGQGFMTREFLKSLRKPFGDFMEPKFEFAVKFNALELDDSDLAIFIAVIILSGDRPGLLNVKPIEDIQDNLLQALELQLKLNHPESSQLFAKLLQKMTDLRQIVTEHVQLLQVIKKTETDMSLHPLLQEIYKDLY
Target sequence (Q9Y6Q9 whole entry, looked up): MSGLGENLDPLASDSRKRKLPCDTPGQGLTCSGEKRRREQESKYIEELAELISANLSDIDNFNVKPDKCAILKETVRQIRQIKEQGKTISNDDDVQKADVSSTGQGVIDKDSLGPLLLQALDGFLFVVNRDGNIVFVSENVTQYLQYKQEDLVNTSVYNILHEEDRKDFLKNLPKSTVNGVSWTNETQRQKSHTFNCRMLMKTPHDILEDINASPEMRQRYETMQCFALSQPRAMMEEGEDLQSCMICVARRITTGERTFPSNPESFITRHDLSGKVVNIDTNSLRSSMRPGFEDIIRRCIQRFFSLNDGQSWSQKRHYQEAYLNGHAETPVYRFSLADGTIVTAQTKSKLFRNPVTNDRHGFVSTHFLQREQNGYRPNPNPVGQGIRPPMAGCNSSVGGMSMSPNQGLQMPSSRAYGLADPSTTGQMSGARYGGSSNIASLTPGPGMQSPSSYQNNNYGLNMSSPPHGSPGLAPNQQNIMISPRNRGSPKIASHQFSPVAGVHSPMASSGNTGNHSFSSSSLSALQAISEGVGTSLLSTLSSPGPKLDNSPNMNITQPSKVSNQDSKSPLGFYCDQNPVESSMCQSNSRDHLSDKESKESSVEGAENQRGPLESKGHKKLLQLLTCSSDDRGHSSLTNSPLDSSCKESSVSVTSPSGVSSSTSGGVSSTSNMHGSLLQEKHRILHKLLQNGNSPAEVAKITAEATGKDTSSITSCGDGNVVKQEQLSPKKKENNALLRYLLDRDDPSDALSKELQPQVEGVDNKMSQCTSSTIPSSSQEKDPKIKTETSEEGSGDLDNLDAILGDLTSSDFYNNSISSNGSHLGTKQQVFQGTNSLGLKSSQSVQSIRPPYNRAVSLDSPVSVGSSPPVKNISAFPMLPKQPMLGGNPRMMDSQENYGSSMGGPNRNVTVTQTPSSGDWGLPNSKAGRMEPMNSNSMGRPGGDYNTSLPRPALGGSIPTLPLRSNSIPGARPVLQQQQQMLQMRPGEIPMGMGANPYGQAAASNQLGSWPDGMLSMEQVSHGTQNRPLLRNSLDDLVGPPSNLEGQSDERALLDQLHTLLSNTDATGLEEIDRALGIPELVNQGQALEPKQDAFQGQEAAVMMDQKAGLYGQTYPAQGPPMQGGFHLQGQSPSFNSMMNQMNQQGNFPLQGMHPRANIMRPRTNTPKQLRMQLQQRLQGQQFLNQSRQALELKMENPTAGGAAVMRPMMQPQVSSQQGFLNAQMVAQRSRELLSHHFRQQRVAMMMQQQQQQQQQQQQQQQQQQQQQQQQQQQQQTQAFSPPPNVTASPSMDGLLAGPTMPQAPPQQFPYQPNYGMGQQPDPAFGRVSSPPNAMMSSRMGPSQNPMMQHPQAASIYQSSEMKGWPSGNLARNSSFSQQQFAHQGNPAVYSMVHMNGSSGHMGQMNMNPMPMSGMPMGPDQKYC
* marks the source's active call; other numbers are inactive results; nt = no result shown. Rule as the data show it, unless noted: active = TR-FRET ratio above about 2000; inactive = the rest.

SMILES	SRC1 TRFRET art	TR-FRET SRC-2 ct	PPARg SRC-2 ag	PPARg SRC-3 ag	PPARg SRC-1 ag	SRC3 TRFRET art	PPARg SRC2 ag	PPARg SRC1 ag	PPARg SRC3 conf
CCCc1[nH]nc2c1C(c1ccc(OCCN3CCOCC3)c(OC)c1)C(C#N)=C(N)O2 (stereo not drawn)	1811	1424	2	-1	5	1561	nt	nt	nt
CSc1cnn(-c2ccccc2)c(=O)c1SC	nt	3988*	121*	152*	106*	nt	99*	68*	68*
CCOc1ccc(/C(O)=C2\C(=O)C(=O)N(c3cc(C)on3)C2c2ccccc2OC)cc1 (stereo not drawn)	nt	2300*	34*	42*	27*	nt	36*	31*	22
CC(O)c1nc2ccccc2n1CC(=O)N1CCN(c2ccccc2)CC1 (stereo not drawn)	1773	1769	5	0	-1	1485	nt	nt	nt
S=c1[nH]c(-c2ccccc2)cn1/N=C/c1ccc(Br)cc1	1927	1402	13	26*	30*	1662	12	16	15
O=C(c1ccc(S(=O)(=O)c2cccc(Cl)c2)c([N+](=O)[O-])c1)N1CCN(Cc2ccccc2)CC1	1546	1639	-1	4	6	1470	nt	nt	nt
O=C1NN(c2ccccc2)C(=O)/C1=C/c1ccc(Sc2cccc3ccccc23)o1	2739*	2448*	39*	18	30*	2511*	25*	19	19
Cc1cc(=O)c2cc(Cl)ccc2[nH]1	nt	1770	-3	6	6	nt	nt	nt	nt
CCn1c(=O)cc(SCC(=O)NCc2ccco2)c2ccccc21	nt	1824	33*	30*	22*	nt	27*	18	16
Cc1cc2c(cc(C(=O)OC(C(=O)NCc3ccco3)C(C)C)n2C)o1 (stereo not drawn)	nt	1764	10	1	-4	nt	nt	nt	nt
Cc1occc1C(=O)N/N=C/c1c[nH]c2ccccc12	nt	1606	2	10	19*	nt	3	1	2
C=CCn1c(-c2cc(Cl)ccc2OC)n[nH]c1=S	nt	1913	26*	20	19*	nt	30*	22*	21
COc1ccccc1NS(=O)(=O)c1cccc(NC(=O)c2sc3ccccc3c2Cl)c1	2434*	2161*	17	8	22*	2458*	13	10	4
Cn1c(C(=O)NCCCN2CCN(c3ccccc3F)CC2)cc2c(=O)n(C)c3ccccc3c21	nt	1516	-11	-3	-4	nt	nt	nt	nt
CCN(CC)c1ccc(C=Nc2ccc(N(C)C)cc2)c(O)c1	nt	2498*	78*	98*	24*	nt	6	5	7
Cc1ccc(NC(=O)c2sc3ccccc3c2Cl)nc1	nt	1782	4	12	36*	nt	nt	nt	nt
O=C(CSc1c2c(nc3ccccc13)CCCC2)NCc1ccco1	2158	1765	13	12	21*	1591	6	3	4
Cc1[nH]nc(SCC(=O)NCc2ccc(F)cc2)c1[N+](=O)[O-]	1926	1288	2	2	4	1432	nt	nt	nt
CCCCn1cnc(C(=O)OCC)c1N	1801	1762	16	4	1	1587	nt	nt	nt
CCOC(=O)c1c(NC(=O)CSc2nnc(-c3ccc(C)cc3)o2)sc(C(C)=O)c1C	nt	1483	-4	3	9	nt	nt	nt	nt
O=C(Nn1c(O)c(C=C2N=c3ccccc3=N2)sc1=S)c1ccccc1Cl	nt	1641	19	30*	12	nt	26*	21*	16
O=C(/C=C/c1ccc([N+](=O)[O-])cc1)Nc1ncc([N+](=O)[O-])s1	1799	1452	5	4	5	1733	nt	nt	nt
Cc1nn(Cc2ccc([N+](=O)[O-])cc2)c(=O)n1-c1cccc(Cl)c1	1740	1648	6	3	2	1514	nt	nt	nt
Cc1cc(N2C(=O)C(O)=C(C(=O)c3cccs3)C2c2cccc(O)c2)no1 (stereo not drawn)	nt	1443	6	-4	-2	nt	nt	nt	nt
CC(=O)Oc1cc2cccc(OC(C)=O)c(=O)c2c(OC(C)=O)c1OC(C)=O	1973	1830	17	10	11	1773	8	7	4
SMILES	SRC1 TRFRET art	TR-FRET SRC-2 ct	PPARg SRC-2 ag	PPARg SRC-3 ag	PPARg SRC-1 ag	SRC3 TRFRET art	PPARg SRC2 ag	PPARg SRC1 ag	PPARg SRC3 conf
O=C1N(c2cccc(Cl)c2)C(c2ccc(Cl)cc2)N2CCCN12 (stereo not drawn)	1967	1450	10	1	7	1539	nt	nt	nt
Cc1[nH]c2ccccc2c1/C=C/c1cc[n+](C)cc1	nt	1692	10	17	25*	nt	17	13	12
O=C(COC(=O)c1sc2cc(F)ccc2c1Cl)Nc1ncc(Cl)cc1Cl	1944	1600	2	1	-3	1602	nt	nt	nt
O=C(CSc1nnc(-c2cccs2)n1-c1ccccc1)Nc1ccccc1	nt	1837	64*	31*	46*	nt	20	17	9
Cn1cc(Br)c(C(=O)NN2C(=O)C3C(C2=O)C2C=CC3C23CC3)n1 (stereo not drawn)	1830	1646	2	3	4	1562	nt	nt	nt
Cn1c(=O)cc(SCC(=O)Nc2ccccn2)c2ccccc21	nt	2585*	59*	65*	45*	nt	34*	24*	27*
CCOc1ccc(CCNC(=O)CSc2cc(=O)n(C)c3ccccc23)cc1OCC	2625*	2107*	26*	12	26*	1967	31*	18	19
Cc1ccc(NC(=S)N2CCC(c3ccccc3)C2)c(Cl)c1 (stereo not drawn)	1752	1615	0	3	4	1491	nt	nt	nt
CC(NC(=S)Nc1ccccc1Cl)C(c1cccs1)N1CCCC1 (stereo not drawn)	1912	1572	10	5	3	1712	nt	nt	nt
Cc1ccc2[nH]c(C)cc(=S)c2c1	2798*	2363*	38*	22	26*	2534*	4	7	5
O=C(O)c1cc(-c2ccc(Cl)s2)nc2ccccc12	3037*	2455*	39*	22	37*	2388*	50*	35*	33*
Cc1nc(NC(N)=S)sc1C(=O)Nc1ccccc1	nt	1621	18	27*	14	nt	5	5	5
CCCC(=O)Nc1nc(C)c(C(C)=O)s1	2803*	2441*	30*	21	35*	2466*	32*	21*	21
C=CCOc1cccc(C2C(C(=O)c3ccco3)=C(O)C(=O)N2CCN(CC)CC)c1 (stereo not drawn)	nt	1590	7	0	8	nt	nt	nt	nt
COC(=O)CSc1nnc2n1C(C)(C)Cc1ccccc1-2	nt	1643	3	-10	11	nt	nt	nt	nt
COc1ccc(/C(O)=C2\C(=O)C(=O)N(c3cc(C)on3)C2c2ccccc2OC)cc1 (stereo not drawn)	nt	2135*	32*	25	19*	nt	31*	25*	19
COc1ccccc1/C=N/NC(=O)C(=O)NCc1cccnc1	1748	1496	2	4	0	1636	nt	nt	nt
